Laboratory results published in PubChem BioAssay (EPA / NIEHS).
Calls of active or inactive are those of the source. Rule for the calls: active = hit-call score of the fitted dose curve at least 0.9, where 1 is the maximum; inactive = score below 0.9.

Assay: APR_HepG2_MitoMembPot_72hr: Apredica 72-hour HepG2 Assay for Mitochondrial Membrane Potential (AID 2282917)
Conditions: imaging, actives raise or lower the signal
Description: APR_HepG2_72hr is a cell-based, multiplexed-readout assay that uses HepG2, a human liver cell line, with measurements taken at 72 hours after chemical dosing in a 384-well plate.APR_HepG2_MitoMembPot_72hr is one of 10 assay component(s) measured or calculated from the APR_HepG2_72hr assay. It is designed to make measurements of dye binding, a form of membrane potential reporter, as detected with fluorescence intensity signals by HCS Fluorescent Imaging technology.Data from the assay component APR_HepG2_MitoMembPot_72hr was analyzed into 1 assay endpoint. This assay endpoint, APR_HepG2_MitoMembPot_72hr, was analyzed with bidirectional fitting relative to DMSO as the negative control and baseline of activity. Using a type of membrane potential reporter, gain or loss-of-signal activity can be used to understand changes in the signaling. Furthermore, this assay endpoint can be referred to as a primary readout, because this assay has produced multiple assay endpoints where this one serves a signaling function. To generalize the intended target to other relatable targets, this assay endpoint is annotated to the cell morphology intended target family, where the subfamily is organelle conformation.
Cells were treated with dimethyl sulfoxide (DMSO) as a solvent control at a final concentration of 0.5% v/v or with compounds in DMSO with a resulting final DMSO concentration of 0.5% v/v. Compound treatment was done at concentrations of 0.39, 0.78, 1.56, 3.12, 6.24, 12.5, 25, 50, 100, and 200 uM in duplicate on each plate. Cells were treated with compounds for 1, 24, or 72 hr. Carbonyl […] m-chloro-phenylhydrazone (CCCP) and taxol were used as positive controls for mitochondrial function and cytoskeletal stability, respectively; DMSO served as the negative control for this experiment. Cells were fixed by the direct addition of 50 uL formaldehyde in Hank's Balanced Salt Solution (HBSS) to a final concentration of 3.7%. After incubation in the fixation medium for 30 min at room temperature (293-298 K), cells were rinsed twice with HBSS and treated with cell permeabilization buffer (16 uL of 0.5% Triton X-100) for 10 min at room temperature (293-298 K) before labeling. For mitochondrial membrane potential and mitochondrial measurements, pre-fixed cells were incubated with 50 uL of MitoTracker Red CMXRos (Invitrogen) at a concentration of 250 nM for 30 min before fixation. In the remaining cases, post-fixed cells were labeled by incubation with a multiplexed mixture of primary antibodies in HBSS for 60 min at room temperature (293-298 K) to detect immunoreactivity of c-Jun (1:500), phospho-histone H3 (1:100), phospho-histone H2A.x (1:200), p53 (1:400), alpha-tubulin (1:200) and Hoechst 33342 (2 ug/mL). Cells were labeled for multiplexed imaging on two separate plates: a) Hoechst 33342, MitoTracker Red, phospho-histone H3, and alpha-tubulin, and b) Hoechst 33342, phospho-histone H2A.x, and c-Jun. A final rinse with HBSS (50 uL) was performed before analysis. The primary and secondary antibodies for the proteins were phospho-histone H3 (rabbit anti-phospho-histone H3 and FITC-donkey anti-rabbit IgG), phospho-histone H2A.x (mouse anti-phospho-histone H2A.x and FITC-donkey anti-mouse IgG), c-Jun (rabbit anti-phospho-c-Jun and Cy3-donkey anti-rabbit IgG), p53 (sheep anti-p53 and Cy5-donkey anti-sheep IgG), alpha-tubulin (mouse anti-alpha-tubulin and Cy5-donkey anti-mouse IgG). These antibodies are available as the CellCiphr HepG2 assay kit (Millipore).Digital images of each well were captured using a Cellomics ArrayScan VTI (Thermo Scientific Cellomics) (0.8 NA objective, 0.63x optical coupler, and XF-93 filter set) at 20x magnification. The images were acquired using the autofocus feature of the ArrayScan instrument, which entails the following steps. First, the camera focuses on channel 1 (Hoechst 33342), where nuclei are identified. Second, a Z offset of 1 um is used for capturing mitochondria (MitoTracker Red). […]

SMILES	outcome	AC50
CCCCC(CC)COC(=O)CCCCC(=O)OCc1ccccc1 (stereo not given)	inactive	
CCCCCCCCCCCCN1CCCC1=O	inactive	
CN1CCC[C@H]1c1cccnc1	inactive	
c1ccc2c(c1)Cc1ccccc1-2	inactive	
O=c1c(-c2ccc(O)cc2)coc2cc(O)ccc12	inactive	
NC(=O)N1C(=O)C(C(=O)c2cc(Cl)cs2)c2cc(F)c(Cl)cc21 (stereo not given)	inactive	
Cc1cc(CCN2CCN(c3nsc4ccccc34)CC2)cc2c1NC(=O)CC2(C)C	inactive	
CCCCCCC(=O)O	inactive	
OC1CCCCC1	inactive	
Cc1oc(-c2ccccc2)nc1CCOc1ccc(C[C@H](Nc2ccccc2C(=O)c2ccccc2)C(=O)O)cc1		120 µM (active)
C[C@@H]1C[C@H]2[C@@H]3CCC4=CC(=O)C=C[C@]4(C)[C@@]3(F)[C@@H](O)C[C@]2(C)[C@@]1(O)C(=O)COP(=O)(O)O		45.1 µM (active)
C#C[C@]1(O)CC[C@H]2[C@@H]3CCC4=CC(=O)CC[C@@H]4[C@H]3CC[C@@]21C	inactive	
COc1cc(CCC(=O)CC(=O)CCc2ccc(O)c(OC)c2)ccc1O	inactive	
Cc1cc(C)c(O)c(C)c1	inactive	
CCCOc1sc(C(=O)N2CCC(c3cc(CN)ccc3F)CC2)c(C)c1Br	inactive	
CCN(CC)CCNc1ccc(CNC=O)c2sc3ccc(OC)cc3c(=O)c12	inactive	
CCCCCCCCC(=O)O	inactive	
Oc1cc2ccccc2c2ccccc12		38.2 µM (active)
NC(=O)N(O)[C@@H]1C=C[C@H](Oc2cccc(Oc3ccc(F)cc3)c2)C1	inactive	
CCCOC(=O)c1ccc(O)cc1	inactive	

SMILES	outcome	AC50
OCCC(F)(F)C(F)(F)C(F)(F)C(F)(F)C(F)(F)C(F)(F)F	inactive	
CN(C)C=O	inactive	
CC(C)CCCCCCOC(=O)CCCCC(=O)OCCCCCCC(C)C	inactive	
CCc1nn(C2CCCCC2)c2cc(C3(C#N)CCC(C(=O)O)CC3)ccc12 (stereo not given)	inactive	
CC(C)(C)c1cccc(C(C)(C)C)c1O		100 µM (active)
CCOC(=O)CC(O)(CC(=O)OCC)C(=O)OCC	inactive	
CC(C)(C)CC(C)(C)c1ccc(O)c(-n2nc3ccccc3n2)c1	inactive	
CCC(=C(c1ccc(O)cc1)c1ccc(OCCN(C)C)cc1)c1ccccc1	inactive	
CCCCCCCCCCCCCCCS(=O)(=O)Oc1ccccc1	inactive	
ClC1=C(Cl)C(Cl)(Cl)C(Cl)=C1Cl	inactive	
N#C[C@@H]1CC(F)(F)CN1C(=O)CNC1CC2CCC(C1)N2c1ncccn1 (stereo not given in full)	inactive	
O=C(O)c1ccccc1C(c1ccc(O)cc1)c1ccc(O)cc1	inactive	
OCCC(F)(F)C(F)(F)C(F)(F)C(F)(F)C(F)(F)C(F)(F)C(F)(F)C(F)(F)F	inactive	
COCC(C)O (stereo not given)	inactive	
CCCCCCCCCCCCc1ccccc1S(=O)(=O)O	inactive	
CC(O)CO (stereo not given)	inactive	
c1ccc2c(c1)ccc1ccccc12	inactive	
CN1CCN(c2ccccc2/C=C2\SCCN(c3ccc(Cl)c(Cl)c3)C2=O)CC1	inactive	
CC[C@H](c1ccc(O)cc1)[C@@H](CC)c1ccc(O)cc1	inactive	
O=C(OCCOCCOC(=O)c1ccccc1)c1ccccc1	inactive	
